# Source: PubChem BioAssay
# In the library only some 0.86% were active in any assay of this set; here they are far more common.
# NS1 function inh: qHTS Assay for Inhibitors of Influenza NS1 Protein Function. AID 2326, 2010. actives 0.4% (n = 270,000). Potency, µM (titrated, usually from 46.1 µM), without a hit: at the highest dose activity, positive = more growth; calls by dose curve; also: actives are rising curves; nearly all actives have a fitted effect of over 50% in size
#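 Read-out: OD600 growth recovery of NS1-expressing budding yeast. Cells grown overnight at 30C in -URA glucose medium, washed, resuspended and diluted 1:100 in 2% galactose assay medium, pH 6.0. Same strain lacking NS1 served as positive control.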
# AmpC inh no detg: qHTS Inhibitors of AmpC Beta-Lactamase (assay without detergent). P00811. AmpC nitrocefin hydrolysis, absorbance 480 nm, 0.0001% Triton. Potency, µM (highest dose often 57.1 µM), inactives show at the top dose activity change, negative = inhibition, hits mostly inhibitors. actives 0.52% (n = 330,000). AID 485341, 2010;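 also: plate controls were no compound for no effect and no enzyme for full effect; nearly all actives have a fitted effect of over 20% in size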
# Target sequence (P00811 whole entry, looked up): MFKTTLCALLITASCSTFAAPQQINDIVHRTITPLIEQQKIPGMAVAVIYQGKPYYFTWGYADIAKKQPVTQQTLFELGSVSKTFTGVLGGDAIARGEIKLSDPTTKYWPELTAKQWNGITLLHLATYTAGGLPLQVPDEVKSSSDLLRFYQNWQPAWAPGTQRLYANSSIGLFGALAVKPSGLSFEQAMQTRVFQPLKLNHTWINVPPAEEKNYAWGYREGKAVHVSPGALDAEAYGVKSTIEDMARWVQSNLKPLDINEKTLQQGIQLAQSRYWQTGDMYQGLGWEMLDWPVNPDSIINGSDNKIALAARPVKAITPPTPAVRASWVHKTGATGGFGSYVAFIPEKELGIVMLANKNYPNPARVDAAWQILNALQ
#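 AmpC (5.3 nM in the dispensed reagent) in 20 mM phosphate pH 7.0 with 0.01% (detergent screen) or 0.0001% Triton X-100 was preincubated with compounds for 15 min at room temperature. Nitrocefin was then added from an 800 uM solution, and hydrolysis was followed at 480 nm.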
# AmpC inh detg: qHTS Inhibitors of AmpC Beta-Lactamase (assay with detergent); P00811; AmpC hydrolysis of nitrocefin, absorbance 480 nm, 0.01% Triton; Potency, µM (highest dose often 114 µM), inactives show top-dose activity change, negative = inhibition, actives largely listed as inhibitors; actives 0.041% (n = 370,000); AID 485294, 2010;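 also: 0% = no-compound wells and -100% = no-enzyme wells; nearly all actives have a fitted effect of over 25% in size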
#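 20 mM phosphate pH 7.0 + 0.01% (detergent screen) or 0.0001% Triton X-100; 5.3 nM AmpC reagent; cpd preinc 15 min RT; nitrocefin (800 uM stock) to start; A480 q20 s × 4 min; Activity was normalised to no-enzyme and no-compound control wells.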
# AMA1-RON2 inh: qHTS for Inhibitors of AMA1-RON; Towards Development of Antimalarial Drug Lead: Primary Screen | actives 0.2% (n = 360,000) | AlphaScreen AMA1-biotinylated RON2 peptide binding | Potency, µM (highest dose often 58.2 µM), inactives show at the highest dose activity change, negative = inhibition, usual class: inhibitors | Plasmodium falciparum AMA1 (3D7) - RON2 peptide interaction;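 also: 0% = vehicle wells and -100% = peptide control; nearly all actives have a fitted effect of over 45% in size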
#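 AMA1 (3D7) with his tag at 25 nM final met compounds first, then biotinylated RON2 peptide at 25 nM; detection used donor plus acceptor beads, 10 µg/mL apiece, read by AlphaScreen after 30 min at room temperature.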
# * marks the source's active call; other numbers are inactive results; ? = inconclusive; / = no result given; [ ] = another dose, or the depositor's remark. Unless noted, calls follow the shape of the dose curve; as a rule, active = well fitted curve in the direction sought with a large enough effect; inconclusive = small, poorly fitted or top-dose-only effect, or another doubt; inactive = no such curve, though single readings can be large; an effect the other way counts as inactive or inconclusive. Potency is read from the fitted curve at half-maximal effect.
SMILES,NS1 function inh,AmpC inh no detg,AmpC inh detg,AMA1-RON2 inh
Cc1onc(-c2c(F)cccc2Cl)c1C(=O)N[C@@H]1C(=O)N2C(C(=O)O)C(C)(C)S[C@H]12 (stereo not given in full),/,/,2.5µM*,30%
O=C(Nc1ccccc1C(=O)NCc1ccco1)Nc1cccc2ccccc12,/,20µM*,-5%,-9%
Cc1nn2cc(-c3ccc(Cl)cc3)cnc2c1Cl,/,-13%,-18%,0%
COc1cc(CN2C[C@@H](CO)O[C@@H](n3cnc4c(NC5CCC5)ncnc43)C2)cc(OC)c1OC,/,/,/,-11%
COCCCNC1=C(Cl)C(=O)c2ccccc2C1=O,-9%,-13%,-1%,10%
CC(=O)Nc1ccc(NC(=O)C(C)OC(=O)c2ccc3ccccc3n2)cc1 (stereo not given),/,-19%,-4%,-6%
CCN(CC)S(=O)(=O)c1cccc(NC(=O)CN2C(=O)c3ccc([N+](=O)[O-])cc3C2=O)c1,-20%,8.9µM*,?,-2%
Cc1nn(-c2ccccc2)c(C)c1/C=N/NC(=O)CSc1nnc(SCc2cccc3ccccc23)s1,24%,2.2µM*,2%,-1%
CN(C)c1ccc(C=c2c3cc(O)ccc3n3c2cc(-c2ccccc2)[n+]3C)cc1,/,/,/,14µM*
COc1cc(/C=C(\C#N)C(=O)Nc2ccc(C)cc2)ccc1OCc1cc(=O)n2nc(C)sc2n1,/,/,0%,/
C#CCn1c(=NC(=O)c2ccc(Br)s2)sc2cccc(OC)c21,14%,1.4µM*,?,-5%
CC(C)NC(=O)c1cc(C2CCCCN2S(=O)(=O)c2ccc(C#N)cc2)on1 (stereo not given),/,/,/,-1%
Cc1cc(C)c(S(=O)(=O)NCCc2ccccc2)c(C)c1,-11%,-19%,-6%,17%
CN(C)c1ccc(N=c2sc3ccccc3n2C)cc1,5%,29%,-2%,24µM*
Nc1cc(C(=O)O)[nH]c(=O)n1,-4%,/,/,/
c1cc2c(cc1C1CCCN1)OCCCO2 (stereo not given),0%,0.22µM*,-2%,0%
CCN(CC)c1ccc(C(NC(=O)C(C)C)c2ccc3cccnc3c2O)cc1 (stereo not given),/,/,/,-15%
NC(=O)CN1CCN(C(=O)Nc2ccccc2)CC1,-5%,22µM*,-11%,55%
CC1=NN(c2ccccc2)C(=O)/C1=C/c1ccc[nH]1,9%,-10%,-7%,13µM*
c1ccc(Nc2ccccn2)nc1,-3%,-26%,-6%,170%
CC(=O)Nc1ccc(-c2nnc(SCC(=O)c3ccc4c(c3)Cc3ccccc3-4)n2C)cc1,-25%,6%,-10%,7%
COc1ccc(N=Nc2cc(C)c(O)c(CN3CCCCC3)c2)cc1,-1%,2%,6%,20µM*
CCOC(=O)c1sc(NC(=O)C(C)(C)C)cc1C,-22%,10µM*,?,-3%
CC(=O)Nc1sc(/C(C#N)=C/c2ccc(Cl)c(Cl)c2)nc1-c1ccc(C)cc1,45%,4.5µM*,-3%,36%
CC(NC(=O)c1ccc(S(=O)(=O)Nc2ccccc2Cl)cc1)c1ccncc1 (stereo not given),/,-21%,/,-2%
SMILES,NS1 function inh,AmpC inh no detg,AmpC inh detg,AMA1-RON2 inh
CCCCn1c(SCC(=O)Nc2cc(C)on2)nnc1-c1cccs1,0%,-11%,-6%,-2%
O=C(CSc1nnnn1-c1ccccc1)Nc1ncc(Cc2ccccc2Cl)s1,6%,-16%,5%,8%
Cc1c(C(=O)Nc2cccc([N+](=O)[O-])c2)cnn1-c1ccccc1,-17%,-30%,-8%,4%
CCN(C(=O)C1CCCN(S(=O)(=O)c2c(C)noc2/C=C/N(C)C)C1)c1cccc(C)c1 (stereo not given),/,/,-8%,/
O=c1cc(-c2ccccc2)[nH][nH]1,?,-23%,1%,-6%
O=C(Nc1ccc(-c2cn3ccccc3n2)cc1)c1cccs1,/,28µM*,-7%,-21%
CC(=O)C1=C(c2ccc(Br)cc2)C(=O)c2ccccc2C1=O,-34%,-21%,?,16µM*
CCn1c(SCC(=O)N2CCN(c3ccccc3)CC2)nc2c(c1=O)SC(C)C2 (stereo not given),-42%,77%,-7%,-16%
COc1ccc(C2C(=O)N(C3CCC(C)CC3)CC(=O)N2CCC2=CCCCC2)cc1OC (stereo not given),/,/,5%,/
Cn1c2ccccc2c2cc(/C=N/NC(=O)c3cc(O)cc(O)c3)ccc21,-42%,16µM*,1%,-14%
CC(C)NC(=S)NNc1ncnc2sc3c(c12)CC(C)(C)OC3,/,/,/,94%
CC(=O)Nc1sc(N/N=C/c2ccc(C)cc2)nc1-c1ccc(C)cc1,8%,8%,2%,17%
COc1ccc(C(CCN2CCCCC2)c2c(OC)cc(OC)c3c(-c4ccccc4)cc(=O)oc23)cc1 (stereo not given),2%,205%,7%,-3%
Nc1nc(N)c2c(ccc3c2ccn3Cc2cccc([N+](=O)[O-])c2)n1,/,/,/,32µM*
Oc1ccc(C[C@H]2NCCc3cc(O)c(O)cc32)cc1O,6%,-22%,0%,2.5µM*
CCC(Oc1ccccc1)C(=O)NC1C(=O)N2C1SC(C)(C)C2C(=O)O (stereo not given),0%,28µM*,32µM*,23%
CN(c1ccccc1)S(=O)(=O)c1cccc(NC(=O)c2ccc(=O)[nH]n2)c1,/,2µM*,/,-14%
O=C1C2CCCN2C(c2cccnc2)N1c1ccc(Cl)cc1 (stereo not given),-30%,0%,-8%,-3%
O=C(NC1CCCCC1)c1cccs1,4%,1%,-10%,-3%
COC(=O)[C@@]1(Cc2ccc(F)cc2)[C@H]2c3cc(C(=O)N4CCCC4)n(CCc4ccc(OC)c(Br)c4)c3C[C@H]2CN1C(=O)c1ccccc1,/,/,/,-1%
O=C(N/N=C/C(Br)=C/c1ccccc1)c1cc(-c2ccco2)[nH]n1,0%,20µM*,2%,28%
COc1cc(OC)c(OC)cc1/C=N/N(C)c1ccccc1,-46%,96%,-10%,32µM*
O=C(CC(=O)c1ccccc1)Nc1cc(C(F)(F)F)ccc1Cl,4%,25µM*,-3%,-16%
COc1nc(N)c(S(=O)(=O)c2ccccc2)cc1C#N,5%,-30%,0%,-3%
CN(C)c1ccc(N=Nc2ccccc2C(=O)OCC(=O)NCC2CCCCC2)cc1,15%,-6%,?,11µM*
